Data as given in PubChem BioAssay (NCATS).
Results filed as inconclusive are left out. Activity calls are given as the source filed them. The call rests on the fitted dose curve; in most records, active means well fitted curve in the direction sought with a large enough effect; inconclusive means small, poorly fitted or top-dose-only effect, or another doubt; inactive means no such curve, though single readings can be large; an effect the other way counts as inactive or inconclusive.

Experiment: qHTS of pediatric cancer cell lines to identify multiple opportunities for drug repurposing: Primary screen for Rh18 cells (AID 1347102); further: nearly all actives have a fitted effect of over 65% in size; on activity change, negative = cytotoxic: on the % scale 0 is the no-effect control and ±100 the full control effect
Details: Rh18 rhabdomyosarcoma viability, CellTiter-Glo luminescence, 48 h; series mostly up to 46 µM; activity change, negative = cytotoxic: at the top concentration
Method in brief: (§1)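 Cells (500-1,000/well) rested 5 h, then received compounds for 48 h; metabolically active cells were measured by CellTiter-Glo luminescence. Final concentrations spanned up to 46 µM (MIPE, 11-point) or 0.59 nM-46 µM (NPC, 8-point) in primary screens, 11-point in follow-ups.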
Potency means the concentration at half of the fitted maximal effect.

Row | Structure (SMILES) | Potency | activity change, negative = cytotoxic
1 | CCOC(=O)C1=C(C)NC2=C(C(=O)CC(C)(C)C2)C1c1ccc(-c2ccccc2)cc1 (stereo not given) | 16.6 µM (active) | 
2 | CCCn1c(=O)c2[nH]c(-c3cnn(Cc4cccc(C(F)(F)F)c4)c3)nc2n(CC)c1=O |  | -10.2% (inactive)
3 | Cc1c(C)n(Cc2ccc(-c3ccccc3C(=O)O)cc2)c2ccc(C(=O)N[C@@H](C)c3ccc([N+](=O)[O-])cc3)cc12 |  | -13% (inactive)
4 | Cn1cc(-c2ccncc2)c(-c2ccc(OCc3ccc4ccccc4n3)cc2)n1 |  | -4.84% (inactive)
5 | CCN(CC)CCNC(=O)c1ccc2nc(-c3ccccc3)c(-c3ccc(CN4CCC(n5c(=O)[nH]c6ccccc65)CC4)cc3)nc2c1 | 2.35 µM (active) | 
6 | COC(=O)Nc1nc2ccc(C(=O)c3ccc(F)cc3)cc2[nH]1 |  | -17% (inactive)
7 | CCC(=C(c1ccccc1)c1ccc(OCCN(C)C)cc1)c1ccccc1 |  | -18.3% (inactive)
8 | C[C@]12CC[C@H](O)CC1=CCC1C2CC[C@]2(C)C(n3cnc4ccccc43)=CCC12 (stereo not given in full) |  | 8.28% (inactive)
9 | COC(=O)C1=C(C)NC(C)=C(C(=O)OCCN2CCN(C(c3ccccc3)c3ccccc3)CC2)C1c1cccc([N+](=O)[O-])c1 (stereo not given) | 16.8 µM (active) | 
10 | CNC(=O)c1ccc(-c2cnc3ncc(Cc4ccc5ncccc5c4)n3n2)cc1F |  | 6.83% (inactive)
11 | COc1cc2c(NC3CCN(C(C)C)CC3)nc(C3CCCCC3)nc2cc1OCCCN1CCCC1 | 23.5 µM (active) | 
12 | COc1ccc(CC2SC(=O)NC2=O)cc1C(=O)NCc1ccc(C(F)(F)F)cc1 (stereo not given) |  | -17.9% (inactive)
13 | CS(=O)(=O)c1ccc(-c2cnc(N)c(C(=O)Nc3ccccc3)n2)cc1 |  | 14.3% (inactive)
14 | CCc1cc2c(cc1N1CCC(N3CCOCC3)CC1)C(C)(C)c1[nH]c3cc(C#N)ccc3c1C2=O |  | -32.7% (inactive)
15 | Fc1cc(-c2cccc3ncc(-c4cnn(C5CCNCC5)c4)nc23)cc(F)c1CN1CCOCC1 | 20.9 µM (active) | 
16 | Cc1cn2c(-c3cn[nH]c3)cnc2c(Nc2ccc(C(=O)N3CCNCC3)cc2F)n1 | 16.6 µM (active) | 
17 | CCN(CC)CCCCNc1ncc2cc(-c3cc(OC)cc(OC)c3)c(NC(=O)NC(C)(C)C)nc2n1 | 13.2 µM (active) | 
18 | Cn1c(CNc2ccc(C(=N)N)cc2)nc2cc(C(=O)N(CCC(=O)O)c3ccccn3)ccc21 |  | 5.46% [at 16.1 µM] (inactive)
19 | CC[C@H](CO)Nc1nc(NCc2ccccc2)c2ncn(C(C)C)c2n1 |  | -23% (inactive)
20 | O=C(c1cncc(Br)c1)N1CCC(N2CCCC2)CC1 |  | 19.3% (inactive)
21 | CC(C)CC(=O)Nc1n[nH]c2c1CN(C(=O)C1CCN(C)CC1)C2(C)C |  | -9.54% (inactive)
22 | CCCNC(=O)Nc1ccc(Oc2ncnc3cc(OC)c(OC)cc23)cc1Cl |  | -16.7% (inactive)
23 | CN1CCN(c2cc(C(=O)Nc3ccc4c(c3)-c3c(c(C(N)=O)nn3-c3ccc(F)cc3)CC4)c(Cl)cn2)CC1 | 20.9 µM (active) | 
24 | C[C@@H]1CN(CC(=O)Nc2ccc3c(c2)Cc2cccc(-c4cc(=O)cc(N5CCOCC5)o4)c2S3)C[C@H](C)O1 | 18.7 µM (active) | 

Experiment: qHTS of pediatric cancer cell lines to identify multiple opportunities for drug repurposing: Primary screen for OHS-50 cells (AID 1347103); further: nearly all actives have a fitted effect of over 40% in size;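 on activity change, negative = cytotoxic: plate controls were DMSO neutral control for no effect and bortezomib positive control for full effect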
Details: OHS-50 osteosarcoma viability, CellTiter-Glo luminescence, 48 h; series mostly up to 57.3 µM; activity change, negative = cytotoxic: at the top concentration
Method in brief: as §1

Row | Structure (SMILES) | Potency | activity change, negative = cytotoxic
25 | CCOC(=O)C1=C(C)NC2=C(C(=O)CC(C)(C)C2)C1c1ccc(-c2ccccc2)cc1 (stereo not given) | 19.3 µM (active) | 
26 | Cc1ccc2nc(NC(=O)CSc3nc4c(c(=O)n3-c3ccccc3)SCC4)sc2c1 | 13.7 µM (active) | 
27 | Cc1c(C)n(Cc2ccc(-c3ccccc3C(=O)O)cc2)c2ccc(C(=O)N[C@@H](C)c3ccc([N+](=O)[O-])cc3)cc12 | 2.73 µM (active) | 
28 | Cn1cc(-c2ccncc2)c(-c2ccc(OCc3ccc4ccccc4n3)cc2)n1 | 3.06 µM (active) | 
29 | CCN(CC)CCNC(=O)c1ccc2nc(-c3ccccc3)c(-c3ccc(CN4CCC(n5c(=O)[nH]c6ccccc65)CC4)cc3)nc2c1 | 3.43 µM (active) | 
30 | O=C(O)C1(Cc2cccc(Nc3nccs3)n2)CCC(Oc2cccc(Cl)c2F)CC1 (stereo not given) | 0.544 µM (active) | 
31 | COC(=O)Nc1nc2ccc(C(=O)c3ccc(F)cc3)cc2[nH]1 | 0.968 µM (active) | 
32 | CCC(=C(c1ccccc1)c1ccc(OCCN(C)C)cc1)c1ccccc1 | 21.7 µM (active) | 
33 | COC(=O)C1=C(C)NC(C)=C(C(=O)OCCN2CCN(C(c3ccccc3)c3ccccc3)CC2)C1c1cccc([N+](=O)[O-])c1 (stereo not given) | 15.5 µM (active) | 
34 | CNC(=O)c1ccc(-c2cnc3ncc(Cc4ccc5ncccc5c4)n3n2)cc1F |  | 14.3% (inactive)
35 | COc1cc2c(NC3CCN(C(C)C)CC3)nc(C3CCCCC3)nc2cc1OCCCN1CCCC1 | 19.3 µM (active) | 
36 | Cc1cnc(-c2cnc(NCCNc3ccc(C#N)cn3)nc2-c2ccc(Cl)cc2Cl)[nH]1 |  | -14.7% (inactive)
37 | COc1ccc(CC2SC(=O)NC2=O)cc1C(=O)NCc1ccc(C(F)(F)F)cc1 (stereo not given) |  | -16.2% (inactive)
38 | CC(C)c1nn(-c2c(Cl)cccc2Cl)c2nc(Cc3ccc(OCCO)cc3)[nH]c(=O)c12 | 0.0544 µM (active) | 
39 | Fc1cc(-c2cccc3ncc(-c4cnn(C5CCNCC5)c4)nc23)cc(F)c1CN1CCOCC1 | 19.3 µM (active) | 
40 | Cc1cn2c(-c3cn[nH]c3)cnc2c(Nc2ccc(C(=O)N3CCNCC3)cc2F)n1 | 13.7 µM (active) | 
41 | COc1cc2c(Nc3ccc(NC(=O)c4ccccc4)cc3)ncnc2cc1OCCCN1CCOCC1 | 27.3 µM (active) | 
42 | CCN(CC)CCCCNc1ncc2cc(-c3cc(OC)cc(OC)c3)c(NC(=O)NC(C)(C)C)nc2n1 | 24.3 µM (active) | 
43 | Cn1c(CNc2ccc(C(=N)N)cc2)nc2cc(C(=O)N(CCC(=O)O)c3ccccn3)ccc21 |  | 20.7% [at 19.7 µM] (inactive)
44 | O=C(c1cncc(Br)c1)N1CCC(N2CCCC2)CC1 |  | 6.74% (inactive)
45 | CC(C)CC(=O)Nc1n[nH]c2c1CN(C(=O)C1CCN(C)CC1)C2(C)C | 3.43 µM (active) | 
46 | CCCNC(=O)Nc1ccc(Oc2ncnc3cc(OC)c(OC)cc23)cc1Cl |  | -32.1% (inactive)
47 | CN1CCN(c2cc(C(=O)Nc3ccc4c(c3)-c3c(c(C(N)=O)nn3-c3ccc(F)cc3)CC4)c(Cl)cn2)CC1 | 24.3 µM (active) | 
48 | C[C@@H]1CN(CC(=O)Nc2ccc3c(c2)Cc2cccc(-c4cc(=O)cc(N5CCOCC5)o4)c2S3)C[C@H](C)O1 | 21.7 µM (active) | 
49 | COc1cc(-c2nn(C3CCC(N4CCN(C(C)=O)CC4)CC3)c3ncnc(N)c23)ccc1NC(=O)c1cc2ccccc2n1C (stereo not given) | 2.17 µM (active) | 
50 | CC(C)(C)NC(=O)[C@H]1CN(Cc2cccnc2)CCN1C[C@@H](O)C[C@@H](Cc1ccccc1)C(=O)N[C@H]1c2ccccc2C[C@H]1O | 19.3 µM (active) | 
